# NIH3T3 tox – NIH 3T3 cell cytotoxicity; 94,000 compounds, 4.3% hits; Potency, µM (titrated, usually from 96.7 µM), hits mostly inhibitors; NIH 3T3 viability, CellTiter-Glo ATP luminescence, 48-72 h; note: nearly all actives have a fitted effect of over 55% in size
#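 First NIH 3T3 cells are plated at 400 cells/well; next compound is pinned in; then plates incubate 48 or 72 hr at 37 °C; finally CellTiter-Glo is added and luminescence read after 10 min.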
# Luciferase inh – inhibitors of firefly (Photinus pyralis) luciferase | Potency, µM (titrated, usually from 115 µM), hits mostly inhibitors | 76,000 compounds, 2.5% hits | AID 1347043 | purified P. pyralis luciferase, luminescence, biochemical; note: nearly all actives have a fitted effect of over 65% in size
#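 Inhibitors were tested against purified firefly luciferase in a biochemical, low-substrate format (both substrates at 10uM) and luminescence measured with a CCD imager.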
# NPR1 antag – blocks ANP-stimulated signaling of human Npr1 receptor; P16066; HEK293 hNpr1 GloSensor cGMP, ANP-stimulated luminescence; Potency, µM (highest dose often 46.3 µM), actives largely listed as inhibitors; 76,000 compounds, 1.6% hits; calls by dose curve; note: nearly all actives have a fitted effect of over 60% in size
# Target sequence (P16066 whole entry, looked up): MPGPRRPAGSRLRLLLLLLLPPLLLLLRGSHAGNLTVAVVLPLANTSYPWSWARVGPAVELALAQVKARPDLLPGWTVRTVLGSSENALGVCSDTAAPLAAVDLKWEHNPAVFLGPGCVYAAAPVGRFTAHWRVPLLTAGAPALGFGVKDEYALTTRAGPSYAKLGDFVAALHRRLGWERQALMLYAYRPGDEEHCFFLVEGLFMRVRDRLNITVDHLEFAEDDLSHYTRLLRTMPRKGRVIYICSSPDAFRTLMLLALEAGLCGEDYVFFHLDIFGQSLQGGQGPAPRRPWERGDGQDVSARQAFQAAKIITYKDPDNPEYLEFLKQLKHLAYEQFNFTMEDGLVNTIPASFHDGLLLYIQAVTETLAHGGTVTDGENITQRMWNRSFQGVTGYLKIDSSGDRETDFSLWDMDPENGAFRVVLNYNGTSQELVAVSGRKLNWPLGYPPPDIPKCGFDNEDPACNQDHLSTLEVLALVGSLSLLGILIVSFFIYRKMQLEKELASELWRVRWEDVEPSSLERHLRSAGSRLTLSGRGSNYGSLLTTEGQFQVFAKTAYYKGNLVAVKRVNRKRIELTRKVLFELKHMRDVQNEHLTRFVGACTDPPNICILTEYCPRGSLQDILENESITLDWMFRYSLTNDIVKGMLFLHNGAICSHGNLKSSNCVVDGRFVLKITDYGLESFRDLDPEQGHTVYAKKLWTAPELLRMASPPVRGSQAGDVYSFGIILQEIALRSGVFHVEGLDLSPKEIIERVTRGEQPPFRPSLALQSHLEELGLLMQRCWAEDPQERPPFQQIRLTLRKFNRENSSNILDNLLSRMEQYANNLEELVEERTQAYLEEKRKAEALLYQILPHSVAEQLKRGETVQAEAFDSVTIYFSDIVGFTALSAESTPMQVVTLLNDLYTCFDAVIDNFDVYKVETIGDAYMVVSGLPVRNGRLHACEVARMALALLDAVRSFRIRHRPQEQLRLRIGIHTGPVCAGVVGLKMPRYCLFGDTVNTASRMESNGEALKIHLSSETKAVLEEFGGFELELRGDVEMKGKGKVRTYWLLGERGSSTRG
#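 Compound pre-incubated 30 min at room temperature on GloSensor-loaded HEK293 cells stably carrying hNpr1 and the pGS-40F cGMP biosensor. Stimulation uses hNppA at 0.1 nM final; luminescence is taken at baseline and 20 min post-agonist.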
# HEK cytotox – kills HEK 293 cells | HEK 293 viability, ATP luminescence (CellTiter-Glo), 48-72 h | 94,000 compounds, 6.6% hits | AID 1345083 | Potency, µM (doses to about 115 µM), actives largely listed as inhibitors; note: nearly all actives have a fitted effect of over 60% in size
#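 Read-out: CellTiter-Glo ATP luminescence. Cells: HEK 293, 250 cells/well. Exposure: 48 or 72 hr, 37 degree Celsius.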
# Numbers stand for hits; – = inactive; ? = inconclusive; · = no result given. Hits are enriched below; roughly 11% of the tested compounds scored in any of these assays. Unless noted, calls come from the whole dose curve; as a rule, active = well fitted curve in the direction sought with a large enough effect; inconclusive = small, poorly fitted or top-dose-only effect, or another doubt; inactive = no such curve, though single readings can be large; an effect the other way counts as inactive or inconclusive.
SMILES,NIH3T3 tox,Luciferase inh,NPR1 antag,HEK cytotox
Cc1nsc(NC(=O)N2CCC(C(C)O)CC2)n1 (centres undefined),–,?,–,–
FC(F)(F)c1ccc2nc([C@H]3CCN(Cc4ccc(Cl)cc4)C3)[nH]c2c1,?,?,?,22µM
COc1cccc(CN2CCNc3cnc(-c4ccccc4)cc3C2)c1,?,–,–,89µM
Cc1cn2nc(C(=O)NCc3ccc(C(C)C)cc3)cc2c(=O)[nH]1,–,14µM,–,?
CN1C[C@@H](NS(=O)(=O)c2ccc(F)cc2)C[C@H]1c1nc(-c2cccnc2)no1,–,–,–,–
Cn1cc(CN2CCOC[C@H]2c2ncc(C(C)(C)C)[nH]2)c2ccccc21,?,–,–,63.1µM
CC(=O)N1CCC(n2nccc2NC(=O)c2ccc3c(c2)OCO3)CC1,–,–,–,–
O=C(c1cccc(Cl)c1)N1CCN(c2cc(-c3ccccc3)[nH]n2)CC1,?,–,–,45µM
COc1ccc(-c2cccc(C(=O)NCc3ccc(C(F)(F)F)cc3)c2)nn1,?,·,·,40µM
NC(=O)c1cc[nH]c1C1CCCN(S(=O)(=O)c2ccc3c(c2)CCC3)C1 (centres undefined),?,–,?,?
O=c1cc(-c2cccnc2)oc2c(NCCc3ccccn3)nccc12,35.5µM,?,–,?
COCCNc1nc(-c2c(C)noc2C)cc2cc(CO)oc12,?,–,–,–
CCOc1ccccc1C(=O)NC1CCN(c2cc(-c3ccc(OC)cc3)[nH]n2)CC1,35µM,–,–,?
COc1ccccc1-c1ccc(C(=O)N2CCC(C(=O)N3CCC(Cc4ccccc4)CC3)CC2)cc1,22µM,·,·,?
O=C(c1ccc(-c2ccc(N3CCCCC3)nc2)cc1)N1CCCC1,40µM,28µM,?,?
CC1=C[C@@H](CN2CCC(CO)CC2)[C@H](C(C)C)C[C@H]1Cc1nnc(-c2ccc([N+](=O)[O-])cc2)o1,?,–,–,?
COc1ccc(-c2ccc(C(=O)N(C)c3ccccc3)cc2)nn1,13µM,·,·,22µM
C[S+](=O)([O-])N1CCN(Cc2ccccc2-c2cccnc2)CC1,–,·,·,?
Cc1ccc(CNC(=O)c2ccc(-c3ccc(N4CCSCC4)nc3)cc2)o1,?,28µM,–,?
CS(=O)(=O)N1CCCN(C(=O)CCCc2ccccc2)CCNC(=O)CC1c1ccccc1 (centres undefined),–,–,–,–
O=C1CC2(CCN(Cc3ccsc3)CC2)Oc2ccccc21,?,44.7µM,–,?
O=C(NCc1ccccc1)[C@@H]1Cc2nc[nH]c2CN1Cc1ccc(Cl)cc1,?,–,–,?
COc1ccc(NC(=O)O[C@@H]2CO[C@H]3[C@@H]2OC[C@@H]3Nc2nccc(-c3cccc(C#N)c3)n2)cc1,–,–,–,–
COc1cccc(-c2cn3c(n2)N(C(=O)C2CCC2)CCC3)c1,–,?,–,?
CCOC(=O)N1CCCC1c1noc2nc(C)cc(C(=O)NC)c12 (centres undefined),–,·,·,–
SMILES,NIH3T3 tox,Luciferase inh,NPR1 antag,HEK cytotox
COCCCn1c(=O)c(C(=O)N2CCN(C(=O)Cc3ccc(OC)cc3)CC2)nc2cccnc21,–,·,·,–
O=C(c1cc(Cl)ccc1F)N1CCC(Cc2nc(-c3cnccn3)no2)CC1,?,–,–,?
O=c1cc(-c2cccnc2)oc2c(-c3cccc(F)c3)nccc12,?,–,–,–
Cc1ccc(C(=O)N2CC(c3nnc(-c4ccc(C)cc4)o3)C3(CCOCC3)C2)cc1 (centres undefined),–,–,–,–
Cc1nn(-c2ccccc2)c(Oc2ccccc2F)c1CCC(=O)N1CCSCC1,?,–,–,35µM
CCN1CCN(C(=O)CC2CCCN(c3cnn(CC4CC4)c(=O)c3)C2)CC1 (centres undefined),?,–,–,–
COc1ccc(C(=O)N2C[C@@H]3C[C@H](C2)c2ccc(NC(=O)Nc4cccc(C#N)c4)c(=O)n2C3)cc1,?,25µM,–,?
COc1cccc(-c2cc(C3CCN(C(=O)Nc4cccc(SC)c4)CC3)[nH]n2)c1,44.7µM,–,–,?
Cn1nccc1-c1cc2c(ccn2C)c(C(=O)NCc2cccnc2)n1,28µM,–,–,–
Cc1ccc(Cn2c(-c3ccc(F)cc3)nc(C)c(CCO)c2=O)cc1C,–,–,–,?
Cc1ccccc1-c1cc(-c2c(C)noc2C)c2cncn2c1,?,–,–,45µM
CC1CCCN1c1ncnc2c1CN(c1ccc(Cl)cc1)C(=O)CN2C (centres undefined),–,–,–,–
O=C(NC1CCCN(Cc2ccc(-c3cncnc3)cc2)C1)c1ccccn1 (centres undefined),–,·,·,?
COc1cccc(S(=O)(=O)N2CCCN(S(=O)(=O)c3ccccc3)CCC(=O)NCC2)c1,–,–,–,–
CN1CCCCCC(O)c2cc(C(=O)NCc3cc(F)cc(F)c3)ccc21 (centres undefined),?,–,–,?
O=C(O)c1ccc(CN2C[C@H](O)C[C@H]2c2nc(-c3ccncc3)no2)cc1,–,–,–,–
Cc1ccc(OC2(C(=O)NCC3COc4ccccc4O3)CCNCC2)cc1 (centres undefined),31.6µM,–,–,35.5µM
Cn1ncc2c(C(=O)N3CCC(c4ccccc4)CC3)cc(-c3ccccc3C(F)(F)F)nc21,28µM,·,·,45µM
O=C(NCC1CCCCCC1)C1CCCN(c2nccc(Nc3ccccc3F)n2)C1 (centres undefined),?,·,·,28µM
Cc1nn(-c2ccccc2)c2c1C(C1CC1)N(C1CCN(Cc3ccc(OC(F)(F)F)cc3)CC1)C2=O (centres undefined),–,·,·,–
COc1ccccc1CNC(=O)C[C@@H]1CCNC[C@@H]1Cc1cc(C(C)(C)C)on1,100µM,–,–,100µM
COc1ccccc1CCC(=O)N1CCN(C(=O)c2nnn3c2COC(c2ccccc2)C3)CC1 (centres undefined),–,–,–,–
COCc1nnc(C2CC3(CCN(C(=O)c4cccs4)CC3)CN2C)o1 (centres undefined),–,·,·,–
C[C@H]1CCCN1C(=O)c1nnc(COc2cccc(Cl)c2)n1-c1ccccc1,?,–,–,?
COc1ccccc1-c1[nH]nc2ncc(-c3ccccc3C)nc12,50.1µM,–,–,50.1µM
SMILES,NIH3T3 tox,Luciferase inh,NPR1 antag,HEK cytotox
COc1ccccc1CNc1ncnc2c1CN(C1CCCNCC1)C(=O)CN2C (centres undefined),–,·,·,–
COc1cccc(-c2ccc(CN3CCCC(NC(=O)c4ccc(C(F)(F)F)cc4)C3)cc2)c1 (centres undefined),–,·,·,–
O=C(NC1CC1)C1(CCO)CCN(Cc2ccccc2)C1 (centres undefined),–,·,·,–
COc1ccccc1OCc1nc2c(n1Cc1ccccc1)C(=O)N(Cc1cccc(Cl)c1)CCN2,32µM,–,–,?
CC1(CNc2ccccc2)COc2ccc(C(=O)NCCc3ccccn3)cc2N1 (centres undefined),?,–,–,100µM
COCCNC(=O)c1cccc2c1CCN2C(=O)C1CC1,–,–,–,–
c1ccc(-c2cn3c(n2)CO[C@@H](CNC2CCOCC2)C3)cc1,–,–,–,–
Cc1cccc(-c2noc([C@@H]3Cc4nc[nH]c4CN3C(=O)Nc3cccc(F)c3)n2)c1,35µM,63µM,?,71µM
O=C1c2cc(N3CCOCC3)nc(-c3ccccc3)c2CN1Cc1ccccc1,31.6µM,–,?,50.1µM
O=C(NCCc1ccccc1)c1ccc2c(c1)OCCN(c1ccccc1)C2,?,?,–,?
O=C(NCc1ccc(F)cc1)c1nc2cccnc2n(CCc2ccccc2)c1=O,–,·,·,?

# Compound activity from PubChem BioAssay.
